High-throughput results deposited in PubChem by National Center for Advancing Translational Sciences (NCATS).
Hits are enriched below; roughly 19% of the tested compounds scored in any of these assays.
Shiga toxin inh = Shiga toxin inhibition. Vero cells, Shiga toxin protein synthesis inhibition reporter. inhibition, % at 38.7 µM. hit rate 9.2% among 290,000. AID 2315; in the data active = inhibition mostly above about 28%, no sharp cut-off; inactive = mostly below about 43%; note: 0% is about no effect
CHX counter = affects cycloheximide protein synthesis inhibition readout, counter-screen. max response, %. hit rate 12% among 300,000. cell reporter, cycloheximide protein synthesis inhibition counterscreen. AID 2314; in the data active = max response mostly above about 13%, no sharp cut-off; inactive = mostly below about 14%; note: read at 38.3 µM for the half of the compounds with a filed dose; 0% is about no effect
Pf growth 48h = P. falciparum growth inhibition at 48 hours (one generation) | Potency, µM (series often up to 28.7 µM), for inactives: at the highest dose activity change, negative = inhibition, hits mostly inhibitors | AID 504832 | P. falciparum luciferase growth in erythrocytes, 48 h | hit rate 5.9% among 310,000; note: potency is the fitted concentration of half-maximal effect; % is set by controls: 0 for no effect and ±100 for the full control effect
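Parasite viability was followed by luminescence of a genomically integrated firefly luciferase. Cultures held 0.1% parasitemia at 2% hematocrit (final), incubated under 5% CO2 at 37 C.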
AMA1-RON2 inh = AMA1-RON2 (P. falciparum) interaction inhibition; AlphaScreen AMA1-biotinylated RON2 peptide binding; Potency, µM (top dose mostly 58.2 µM), inactives show at the top dose activity change, negative = inhibition, actives largely listed as inhibitors; hit rate 0.2% among 360,000; AID 720542;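 note: potency is the fitted concentration of half-maximal effect; 0% = vehicle wells and -100% = peptide control; nearly all actives have a fitted effect of over 45% in size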
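AMA1 (3D7) with his tag at 25 nM final met compounds first, then biotinylated RON2 peptide at 25 nM; detection used donor plus acceptor beads, 10 µg/mL apiece, read by AlphaScreen after 30 min at room temperature.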
Pf growth 96h = P. falciparum growth inhibition at 96 hour, primary screen for plastid delayed-death inhibitors; P. falciparum luciferase reporter growth, 96 h; Potency, µM (top dose mostly 28.7 µM), without a hit: at the highest dose activity change, negative = inhibition, most hits filed as inhibitors; hit rate 6.9% among 320,000; AID 504834; note: potency is the fitted concentration of half-maximal effect; % is set by controls: 0 for no effect and ±100 for the full control effect
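Readout is luminescence from an integrated firefly luciferase in P. falciparum. Red cells, 2% hematocrit and 0.05% parasitemia final, were cultured with compound through two parasite generations (96 hours) at 37 C, 5% CO2.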
SARS PLpro yeast = blocks SARS-CoV papain-like protease in a yeast assay. S. cerevisiae expressing SARS-CoV PLpro, growth rescue. Potency, µM (top dose mostly 32.9 µM), for the others: top-dose activity, positive = growth rescue, hits mostly activators. hit rate 0.19% among 330,000; calls by dose curve; note: potency is the fitted concentration of half-maximal effect; 0% is about no effect; nearly all actives have a fitted effect of over 55% in size
* = called active by the depositor; ? = inconclusive; / = not tested or not shown; [ ] = another dose, or the depositor's remark. Unless noted, calls come from the whole dose curve; as a rule, active = well fitted curve in the direction sought with a large enough effect; inconclusive = small, poorly fitted or top-dose-only effect, or another doubt; inactive = no such curve, though single readings can be large; an effect the other way counts as inactive or inconclusive.

SMILES	Shiga toxin inh	CHX counter	Pf growth 48h	AMA1-RON2 inh	Pf growth 96h	SARS PLpro yeast
COCc1cc(C)nc(OCC(=O)N/N=C/c2ccc(-c3cc([N+](=O)[O-])ccc3Cl)o2)c1C#N	-18	-10	16%	3%	?	-1%
COC(=O)c1ccc(Cn2cnc3c(sc4nc(N5CCOCC5)c5c(c43)CCCC5)c2=O)o1	-2	4	1.7µM*	-12%	26%	-6%
CCN1C[C@@H]2[C@@H]3C(=O)N(C)C(=O)[C@@H]3[C@](CC)(C1=O)N2C(=O)c1ccc(C(C)(C)C)cc1	/	/	/	0%	/	-1%
COc1ccc(C(=O)Nc2cc(-c3ccccc3)nn2-c2ccccc2F)cc1	/	/	?	43%	?	8%
COc1ccc(C(=O)NCc2ccc3c(c2)cc(C)n3C)cc1	10	-1	-16%	-19%	-10%	0%
Cc1cc(N2CCCCC2)nc(NCc2ccccc2)n1	10	1	3.3µM*	-12%	2.9µM*	-5%
O=C(Nc1ccc(Cl)cc1)c1ccc(Br)cc1F	86*	44*	125%	14%	138%	-1%
Nc1nc(NCc2c(F)cccc2Cl)nn1-c1ccccc1	56*	25*	27%	-16%	/	-3%
COc1c2c(c(C)c3c1C(=O)OC3)O[C@@]1(C)CC[C@@]3(O)C(C)(C)OC(=O)CC[C@]3(C)[C@H]1C2	2	-6	0%	-11%	-2%	1%
CC(C)C(=O)COc1c2occc2cc2ccc(=O)oc12	/	/	/	7%	/	4%
O=C(COC(=O)c1cccc(Cl)c1)NCc1ccccc1	/	/	/	-5%	/	-2%
CN(CC(=O)Nc1ccccc1C(F)(F)F)C(=O)COc1cccnc1[N+](=O)[O-]	-11	2	14%	-4%	0%	-2%
CN(C)C(=O)CSc1nc(-c2ccccc2)nc2c1CCCC2	-2	-2	?	-7%	9.3µM*	-12%
CC(C)c1nnc(SCC(=O)N2CCOCC2)n1C	2	-4	9%	2%	15%	9%
COCCNc1nc(-c2ccc(Cl)cc2C)c2sccc2n1	/	/	/	84%	/	/
CCOC(=O)C1=C(C)NC2=C(C(=O)CCC2)C1c1coc2ccccc2c1=O (centres undefined)	6	-3	/	1%	12µM*	-14%
CCc1ccc(OCCOCCN2CCN(C)CC2)cc1	18	12	7%	?	31%	5%
COc1ccc(Nc2cccc3ccccc23)cc1	/	/	?	?	?	-4%
CC1(C)CC(NS(=O)(=O)c2ccc(C(C)(C)C)cc2)CC(C)(C)N1	-11	-2	3%	-5%	296%	2%
OCC1(Cc2ccc(Cl)cc2)CCN(Cc2ccccc2F)CC1	-10	1	13µM*	0%	?	0%
Cc1onc(-c2c(Cl)cccc2Cl)c1NC(=O)NNc1ccccc1	-4	-1	?	0%	0%	0%
COc1ccc(N2C(=O)c3cccc4c(N(C)CCO)ccc(c34)C2=O)cc1	12	9	10µM*	-4%	22%	-5%
COc1cccc(COc2ncnc3sccc23)c1	-10	14	3%	-2%	9%	0%
NC(N)=N/N=C/c1ccc(N(c2ccccc2)c2ccccc2)cc1	-16	-12	2.3µM*	31%	2.1µM*	-3%
CCCCCCn1c(=O)c(C(=O)Nc2ccncc2)c(O)c2ccccc21	24	9	2.9µM*	/	?	12%
SMILES	Shiga toxin inh	CHX counter	Pf growth 48h	AMA1-RON2 inh	Pf growth 96h	SARS PLpro yeast
Cc1ccc(S(=O)(=O)Cn2nnnc2C(C(C)C)N2CCN(c3nc4ccccc4s3)CC2)cc1 (centres undefined)	2	1	4.7µM*	-2%	?	-4%
FC(F)Oc1ccc(NC(=S)NC23CC4CC(CC(C4)C2)C3)cc1	59*	25*	4.1µM*	11%	4.1µM*	?
CC(C)(C)c1ccc(C(=O)NNC(=O)C(=O)N2CCCCC2)cc1	39*	17*	-9%	17%	12%	1%
N#CCC(=O)Nc1ccc(C(=O)N2CCN(c3ccccn3)CC2)cc1	3	-3	-14%	8%	?	-1%
CC(C)c1ccc(NC(=O)C(c2ccccc2)N2CCOCC2)cc1 (centres undefined)	4	2	/	-4%	?	1%
Cc1ccccc1CN1C(=O)CS/C1=N/N=C/c1ccco1	-12	-1	?	0%	?	-1%
C=CCn1c(SCc2ccc(C#N)cc2)nnc1-c1ccc(C)cc1	-9	-3	?	5%	12µM*	1%
CCC(C)NCCOCCSc1ccc(Cl)cc1 (centres undefined)	-12	-4	-11%	-1%	?	1%
CCCCOc1cc(C)nc(NCc2ccccc2)n1	8	14	13µM*	30%	?	?
CS(=O)(=O)N1CCC(Oc2ccccc2C(=O)N2CCN(CC3CC3)CC2)CC1	-27	-1	27%	-9%	18%	0%
O=C(CC1SC(=NCCc2ccccc2)N(/N=C/c2cccs2)C1=O)Nc1ccc(Cl)cc1 (centres undefined)	21	13*	?	36%	?	19%
O=C(COc1ccc(Cl)cc1Cl)Nc1ccc(CN2CCCCC2)cc1	-1	-4	?	-3%	15%	0%
Cc1cc(C(=O)CCl)c(C)n1CCc1ccc(F)cc1	-27	10	?	15%	?	22%
COC(=O)C1=C(c2ccccc2OCc2ccccc2)C[C@@H]2CC[C@H]1N2C(=O)NCc1ccc(F)cc1	/	/	9.3µM*	-7%	?	3%
Cc1c(C(=O)Nc2nccs2)oc2ccc(F)cc12	/	/	326%	0%	348%	-1%
COc1cccc(C(c2nnnn2Cc2ccccc2)N2CCN(C3CCCC3)CC2)c1OC (centres undefined)	-18	-3	-5%	-1%	2.3µM*	0%
NC(=O)C1CCN(c2ncnc3c2c(-c2ccccc2)cn3-c2ccccc2)CC1	-17	-6	/	0%	10µM*	-6%
CCOC(=O)C1=NNC(C(=O)c2ccc(Cl)cc2)C1c1ccc(OC)cc1 (centres undefined)	10	1	?	0%	13µM*	0%
Cc1csc2cc(-c3cccc([N+](=O)[O-])c3)c(-c3cccc([N+](=O)[O-])c3)c[n+]12	6	-2	1µM*	19%	0.47µM*	2%
O=S(=O)(c1ccc(Br)s1)n1cccn1	-6	3	9%	8%	?	3%
CC(C)CNc1nnnc2c1sc1nc(N3CCOCC3)c3c(c12)CCCC3	16	-2	1.7µM*	-8%	1.3µM*	-1%
Cc1ccc(C(=O)Nc2ccccc2N2CCN(C(=O)C(C)C)CC2)cc1	-20	1	9.3µM*	-16%	/	-1%
